Data taken from the supplement of paper PMC6555819.

Legend:
Experiment in all cases: PBM binding z-score (relative to random genomic background probes); higher = stronger binding; sequences stand for … in GC…GCGATTGACAGCGTAGAATGAAGG
[1] = system: FXR:RXRa (NR concentration 270 nM, RXRa partner concentration 90 nM)
Summary of the method: (§1)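 Ligand-free nuclear receptor dimers were bound for 1 h to custom Agilent 4×180K protein-binding microarrays. Detection used antibodies against each partner (one per run). Binding z-scores rest on regression-normalized fluorescence, with random background probes as the reference.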

[2] = system: LXRa:RXRa (NR concentration 270 nM, RXRa partner concentration 90 nM)
Summary of the method: as §1

[3] = system: LXRa homodimer (NR concentration 270 nM)
Summary of the method: as §1

[4] = system: LXRb:RXRa (NR concentration 270 nM, RXRa partner concentration 90 nM)
Summary of the method: as §1

[5] = system: LXRb homodimer (NR concentration 270 nM)
Summary of the method: as §1

[6] = system: PPARa:RXRa (NR concentration 270 nM, RXRa partner concentration 90 nM)
Summary of the method: as §1

[7] = system: PPARg:RXRa (NR concentration 180 nM, RXRa partner concentration 90 nM)
Summary of the method: as §1

[8] = system: PPARg:RXRa 270nM:90nM, anti-RXR (NR concentration 270 nM, RXRa partner concentration 90 nM)
Summary of the method: as §1

[9] = system: PPARg:RXRa 30nM:10nM, anti-RXR (NR concentration 30 nM, RXRa partner concentration 10 nM)
Summary of the method: as §1

[10] = system: PPARg:RXRa 90nM:30nM, anti-RXR (NR concentration 90 nM, RXRa partner concentration 30 nM)
Summary of the method: as §1

[11] = system: PPARg:RXRa DBDmut IVT, anti-RXR (DBD mutation: RXRa K156A/R161A, NR concentration 270 nM, RXRa partner concentration 90 nM)
Summary of the method: as §1

[12] = system: PPARg:RXRa IVT, anti-PPARg (NR concentration 270 nM, RXRa partner concentration 90 nM)
Summary of the method: as §1

[13] = system: PPARg DBDmut:RXRa IVT, anti-PPARg (DBD mutation: PPARg1 K132A/R137A, NR concentration 270 nM, RXRa partner concentration 90 nM)
Summary of the method: as §1

[14] = system: PPARg DBDmut IVT, anti-PPARg (DBD mutation: PPARg1 K132A/R137A, NR concentration 270 nM)
Summary of the method: as §1

[15] = system: PPARg homodimer (NR concentration 180 nM)
Summary of the method: as §1

[16] = system: PXR:RXRa (NR concentration 270 nM, RXRa partner concentration 90 nM)
Summary of the method: as §1

[17] = system: PXR homodimer (NR concentration 270 nM)
Summary of the method: as §1

[18] = system: RARa:RXR (NR concentration 270 nM, RXRa partner concentration 90 nM)
Summary of the method: as §1

[19] = system: RARa homodimer (NR concentration 270 nM)
Summary of the method: as §1

[20] = system: RARb:RXRa (NR concentration 270 nM, RXRa partner concentration 90 nM)
Summary of the method: as §1

Sequence	PBM binding z-score [1]	PBM binding z-score [2]	PBM binding z-score [3]	PBM binding z-score [4]	PBM binding z-score [5]	PBM binding z-score [6]	PBM binding z-score [7]	PBM binding z-score [8]	PBM binding z-score [9]	PBM binding z-score [10]	PBM binding z-score [11]	PBM binding z-score [12]	PBM binding z-score [13]	PBM binding z-score [14]	PBM binding z-score [15]	PBM binding z-score [16]	PBM binding z-score [17]	PBM binding z-score [18]	PBM binding z-score [19]	PBM binding z-score [20]
ACAGACAGGTGATGAAGGTAACTCACGCTATCAT	-0.0545	0.135	-0.0211	0.0443	-0.474	0.247	0.81	0.393	0.232	-0.0255	0.262	0.375	0.0319	-0.0294	0.0571	0.00932	0.106	0.165	0.142	0.289
CGAACTAGGTCAAGGACTGTGAATCTCCGCACGC	3.02	2.02	-0.179	1.36	-0.152	4.37	7.06	6.47	4.05	5.99	8.18	8.06	0.764	0.958	1.34	0.92	-0.392	1.78	0.232	4.01
CCTGCTAGGCCATGGTCAGCTAATCTACAGTATG	-0.543	-0.565	-0.936	-0.753	-0.769	-0.617	0.069	-0.552	-0.451	-0.579	1.36	0.103	-0.241	-1.56	-0.736	-0.665	-0.705	-0.631	-0.715	0.929
AGAACGAGGGCACGCTGACTTGATAGCAGAGTAG	0.758	0.896	-0.482	0.363	-0.85	2.31	2.29	1.85	0.503	1.18	3.96	4.19	0.288	0.937	-0.0871	0.461	-0.269	0.898	-0.516	2.44
CGTACTGGGCCAAAGGTCATTGATTCCAATGCTC	4.8	5.21	4.25	5.04	0.838	6.66	12.7	10.7	10.2	12.9	5.43	7	0.296	-0.116	4.18	5.73	2.15	6.41	1.62	4.54
TCTTGTAGATAAAGCAGGTTAAGAAAGCCTGAGT	0.606	0.66	-0.172	0.585	-0.647	1.06	-0.166	1.54	2.82	2.17	1.9	0.689	-0.607	0.523	0.35	0.561	0.376	0.708	0.783	0.2
ATCGAAAGGTCGCCGAGGTGAGTATACACCGTTT	5.1	3.88	0.0507	3.11	0.601	5.12	3.84	4.39	1.55	2.85	0.699	2.7	1.2	0.615	1.79	3.34	0.6	4.03	0.336	4.25
CGTCCAAGGTCATAGGAGGTTAGTGAAGACAGAT	7.23	6.11	2.12	4.77	0.715	5.61	4.92	5	2.04	3.54	2.69	3.67	0.657	-0.0801	3	5.46	2.22	4.61	1.31	5.06
AGAATGAGGTTACCACAGATCAGGGAAACGCTTG	1.97	6.39	-0.0372	3.08	-0.518	3.53	2.72	2.65	1.11	1.73	3.9	3.38	1.25	0.385	1.11	1.05	0.472	1.98	0.262	1.99
TTACCAAGGTGACAGGTCGTTGATGCACGCCTTG	0.924	1.02	0.111	0.582	-0.664	2.56	3.23	4.37	1.99	3.62	2.31	3.79	0.46	0.0595	1.64	0.764	0.0726	1.14	-0.207	2.05
ACTATTAGTTCACTTAGGGCAACCGATACGACGC	1.66	0.968	0.685	0.657	0.81	0.893	1.04	0.566	0.591	0.169	0.466	0.672	1.13	1.63	0.741	1.86	5.76	0.774	0.399	2.35
ATCTCTAGGTAAGACTCTGTTCAGTGAAGAACGC	0.455	0.64	0.527	0.145	0.866	0.0687	0.000617	0.133	0.343	0.426	2.14	1.19	0.717	0.753	0.889	-0.0649	0.53	0.421	1.18	0.151
TCTAGTTGGTCACGGAGGTCACTCACGACGGGTA	2.52	2.98	1.91	2.84	0.542	3.15	2.52	3.55	3.29	3.24	2.58	3.97	0.646	0.986	2.5	3.9	1.36	3.6	1.05	3.47
CGTCCAAGGTAAAGGTCAGTGAAAGAGACTCGAA	3.41	3.38	0.618	3.01	-0.119	4.54	5.24	6.05	3.76	5.72	1.42	3.27	-0.427	-0.748	1.81	3.05	0.298	3.83	1.38	4.61
GCATATAGGTAATACCAGGTGAAAGTCCGATTGT	0.107	2.05	0.172	0.185	-0.363	1.26	1.13	1.19	0.303	0.881	4.03	3.4	0.784	0.508	0.56	0.0811	0.268	1.47	0.331	-0.00831
CGTCAAAGTTCAAGGTAACGCAACAGAAAGCAGC	6.65	5.28	2.35	3.52	1.08	4.51	4.65	5.25	2.32	4.14	0.947	2.53	0.438	0.38	3.41	4.06	3.14	3.59	1.14	5.15
CCAGAGAGGTGAAAGGTAACTCAGTCTGGTACGC	1.97	1.72	-0.386	1.72	-0.316	4.52	6.53	6.32	4.89	6.42	3.73	4.05	0.0614	-0.0478	2.31	2.19	0.131	3.44	0.813	2.39
AGAACGAGGGCACGCTGTGTTGATAGCAGAGTAG	0.77	0.377	-0.602	0.159	-1.07	1.92	2.14	1.81	0.262	1.12	4.43	3.96	0.394	-0.216	-0.372	0.28	-0.446	0.799	-0.803	2.39
CGAACTAGGTCATTGACAGGGCAGTGAATAGTAA	4.4	3.17	0.428	1.99	-0.104	4.74	7.4	6.18	3.75	5.96	8.27	7.87	2.56	1.37	2.24	1.69	0.134	2.69	0.301	3.72
CATCAAAGTTCAAGGTAACGTAACAGAAAGCAGC	6.68	5.7	3.88	3.79	2.13	4.66	3.59	4	1.71	2.82	0.753	1.84	1.29	1.96	2.92	4.19	2.76	3.44	2.21	5.31
CGTCCCAGGTCAAAGGTCAGTGAAGAGATGACGG	7.79	6.36	2.98	6.02	0.888	7.24	10.8	9.06	8.62	9.26	2.95	5.97	0.207	0.538	3.77	6.8	1.05	8.49	1.64	5.7
CAAACTTGGTCACAGAGGTCAAAGTCCGTGCGTA	5.4	5.01	5.81	5.15	1.63	5.31	4.74	5.07	2.04	4.21	2.87	4.58	0.599	0.268	3.66	6.07	3.89	6.64	1.42	4.34
TCTTGTAGTTCAATAGAGGTTAAGAAAGTGCGCT	2.33	5.37	2.45	3.06	0.28	2.28	-0.0212	1.83	2.94	2.06	1.53	0.937	0.563	1.1	1.14	4.2	1.73	2.4	0.814	2.22
TCAGACAGGAGAAGGTAACTCAGGTACGCAGTCG	0.934	1.47	-0.171	0.452	-0.646	0.384	0.666	1.78	3.37	2.69	2.06	-0.153	-0.44	-0.387	0.0505	0.125	-0.21	0.759	0.536	0.225
ATATATAGGTTAGCTGGGGTCATTCAGACTAGGC	4.53	6.18	3.51	5.39	2.03	5.2	5.62	5.43	2.62	4.79	6.82	5.96	2.35	1.71	2.62	6.52	3.94	5.27	2.07	3.21
CCGACTGGGGCAGAAAGGTTACCAAACCATCCGG	0.151	0.796	-0.38	1.02	-0.812	2.22	1.48	2.84	0.501	2.07	1.37	1.71	-0.76	-0.56	0.448	0.803	-0.532	1.58	-0.491	1.86
ACAGACAGGTGAGTGAAGGGAACTCAGCTGGACG	0.599	0.176	-0.538	-0.538	-0.387	-0.171	0.513	-0.458	-0.652	-0.465	0.124	0.352	-0.265	-0.714	-0.397	-0.572	-0.37	-0.456	-0.307	0.438
CCTTACGGGTCACACCAGGTTATAGCATCGGAGT	5.86	6.35	1.01	4.08	0.198	5.2	5.14	4.95	2.28	3.6	2.98	4.37	0.627	-0.128	2.63	5.3	0.565	5.06	1.44	4.06
ACAGACAGGTGATGAAGGTAACTAAGGCTATCAT	-0.0463	-0.218	-0.177	0.0824	-0.634	0.196	0.606	0.00614	0.045	0.0556	-0.224	0.73	0.827	-0.211	0.053	0.0666	0.104	0.191	0.0422	0.371
